KCNH2 3.1 block – inhibitors of human KCNH2 3.1 potassium channel isoform; U2OS KCNH2 3.1, thallium flux FluxOr; hits give low values; activity change, % (tested at about 1.8 µM); actives 0.95% (n = 340,000); AID 720553;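 active = maximum activity change below -70%; inconclusive = maximum activity change from -70% to -50%; inactive = maximum activity change above -50%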;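 also: thallium influx rate constant from kinetic fluorescence after stimulation buffer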
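Steps: virus added to U2OS suspension (4 h, RT, dark); medium with 10% FBS added, cells plated, 37 C overnight; FluxOr/Red40 loading buffer 45 min RT; stimulation buffer, 2 min kinetic read; rate constant normalized.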
Coupling enz – coupling enzyme interference in Giardia aldolase counter-screen; coupling enzyme system counterscreen, AmpLite Red fluorescence; activity change, negative = inhibition, % at 58.2 µM, hits read low; actives 0.67% (n = 290,000); AID 2472; in the data active = activity change below about -30%
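Activity here indicates interference with the coupling reaction, not aldolase inhibition. Compounds at 57.5 uM final met coupling enzymes for 10 min at RT; substrate and AmpLite Red detection followed, with a 525/598 nm fluorescence read after 20 min.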
KCNH2 WT inh – blocks the wildtype human KCNH2 potassium channel | Q12809 | U2OS, BacMam KCNH2, thallium flux FluxOr; hits give low values | activity change, % at 1.84 µM | actives 0.37% (n = 340,000) | AID 720551;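 active = maximum activity change below -70%; inconclusive = maximum activity change between -70% and -50%; inactive = maximum activity change above -50%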
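U2OS cells were transduced with wild-type KCNH2 virus (2.03 x 10^8 / mL) for 4 h at room temperature, then cultured overnight at 37 C. Thallium flux was read with FluxOr dye. Rate constants were normalized to DMSO controls.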
USP1 inh – blocks the human USP1/UAF1 deubiquitinase complex. O94782. recombinant USP1/UAF1, Ub-Rhodamine cleavage fluorescence. Potency, µM (series often up to 57.1 µM), for the others: top-dose activity change, negative = inhibition, hits mostly inhibitors. actives 0.23% (n = 390,000); active = well fitted inhibition curve with a large enough effect; inconclusive = small, poorly fitted or top-dose-only effect; inactive = no such curve, though single readings can be large or run the other way; also: potency is read from the fitted curve at half-maximal effect; nearly all actives have a fitted effect of over 60% in size
Target sequence (O94782 whole entry, looked up): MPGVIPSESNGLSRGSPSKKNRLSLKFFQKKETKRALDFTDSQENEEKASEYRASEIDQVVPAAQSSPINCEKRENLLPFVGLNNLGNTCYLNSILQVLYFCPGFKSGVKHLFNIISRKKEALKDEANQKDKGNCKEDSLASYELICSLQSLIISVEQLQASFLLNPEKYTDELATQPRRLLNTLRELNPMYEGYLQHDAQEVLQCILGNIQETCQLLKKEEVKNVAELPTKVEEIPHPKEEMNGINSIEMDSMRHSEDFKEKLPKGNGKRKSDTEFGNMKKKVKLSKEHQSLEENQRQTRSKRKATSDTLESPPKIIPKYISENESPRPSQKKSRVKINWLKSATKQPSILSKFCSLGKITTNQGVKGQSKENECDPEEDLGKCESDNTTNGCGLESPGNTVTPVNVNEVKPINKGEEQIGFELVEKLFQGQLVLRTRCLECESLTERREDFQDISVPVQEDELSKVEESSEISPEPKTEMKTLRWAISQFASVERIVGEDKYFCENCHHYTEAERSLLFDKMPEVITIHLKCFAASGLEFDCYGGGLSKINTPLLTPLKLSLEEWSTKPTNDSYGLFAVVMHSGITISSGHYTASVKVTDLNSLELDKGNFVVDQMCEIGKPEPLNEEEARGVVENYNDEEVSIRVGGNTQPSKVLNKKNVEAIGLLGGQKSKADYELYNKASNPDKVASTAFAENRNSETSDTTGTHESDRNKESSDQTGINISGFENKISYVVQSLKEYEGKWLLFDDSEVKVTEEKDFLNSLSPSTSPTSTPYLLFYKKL
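Step one: compound is pinned into 1nM USP1/UAF1 in HEPES pH 7.8 buffer with TCEP. Step two: 15 min room-temperature incubation. Step three: Ub-Rho (150nM final) starts cleavage, tracked by fluorescence over six one-minute reads.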
Giardia killer – Giardia lamblia killing; Giardia lamblia trophozoite viability; activity change, % at 7.66 µM, hits read low; actives 0.15% (n = 340,000); AID 540267; in the data active = activity change below about -80%; inconclusive = between about -30% and that limit;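 also: parasites exposed to compound for two days anaerobically before the ATP read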
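Anaerobic 48 hrs incubation at 37 deg C of 100 trophozoites/well with test compounds; ATPLite 1-Step luminescence, 15-30 min RT, reports cellular ATP as viability.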
* = called active by the depositor; ? = inconclusive; . = not tested or not shown. A selection: hits, their analogues and other compounds. The true share with any hit is near 1.7%. % is scaled to controls: 0 for no effect and ±100 for the full control effect.

SMILES | KCNH2 3.1 block | Coupling enz | KCNH2 WT inh | USP1 inh | Giardia killer
CCc1ccc(NC(=O)C2CCN(C(=O)[C@@H]3Cc4ccccc4CN3)CC2)cc1 | -40.2 | 0.2 | -17.6 | -23.2% | -5.6
O=C(C1COc2ccccc2O1)N1CCN(c2ccc(F)cc2)CC1 (configuration not stated) | 40.3 | 0.9 | 4.6 | -8.9% | 10.9
CC(=O)c1cccc(N(C(=O)Cn2nnc3ccccc32)C(C(=O)NCc2ccccc2)c2ccc(F)cc2)c1 (configuration not stated) | . | . | . | -8.5% | .
Cc1ncc(CN2CCN(Cc3ccccc3)C(CCO)C2)s1 (configuration not stated) | -6.8 | 1.8 | -4.7 | -18.4% | 15.4
COc1ccc(Cl)cc1NC(=O)Cn1cc(S(=O)(=O)Cc2cccc(Cl)c2)c2ccccc21 | . | . | . | -16.7% | .
COc1ccc(CN2CCC(C(=O)c3cccc(Cl)c3)CC2)cc1 | -107.6* | -1.9 | ? | -21.8% | -9.4
COc1cc(OC)c(CN2CCC(CO)(CCOc3ccccc3)CC2)c(OC)c1 | . | -1.5 | -104.8* | -11.0% | -1.5
O=C(Nc1ccc(CN2CCOCC2)cc1)c1ccc(-c2ccc(Cl)cc2Cl)o1 | -86.8* | -4.4 | -0.1 | ? | 1.1
Clc1ccccc1CN1CCN(CCCc2ccccc2)CC1 | -78.0* | -1.0 | 16.5 | -8.7% | 5.2
N/C(=N\S(=O)(=O)c1cccs1)c1ccccc1 | -2.6 | 2.5 | -6.9 | 2.5% | -7.4
Fc1cccc(Cc2noc(CN3CCN(C4CCc5ccccc5C4)CC3)n2)c1 (configuration not stated) | -84.5* | 0.6 | -23.8 | -8.7% | 12.9
O=S(=O)(c1cc(Cl)cc(Cl)c1)N1CCN(c2nc(-c3cccs3)nc3ccccc23)CC1 | . | . | . | . | 3.9
O=C1Nc2ccc(S(=O)(=O)NCCC3=CCCCC3)c3cccc1c23 | . | -33.8* | 1.3 | -19.9% | -4.7
Nc1c(Cl)cc(C2=NCCn3c2c2ccccc2[n+]3[O-])cc1Cl | -2.7 | . | -2.2 | -23.9% | ?
CN1c2cccc3cccc(c23)N(C)C1c1cccs1 | -10.3 | -37.0* | 14.8 | ? | 1.2
CN(C/C=C/c1ccccc1)Cc1cccc2ccccc12 | -94.5* | . | 14.6 | -26.4% | 5.8
O=C(CCNc1cccc(Cl)c1)c1cccs1 | -70.1* | 2.3 | -1.1 | -10.0% | 2.9
O=C(NCc1cccs1)C1CCN(C(=O)N2CCOc3ccccc32)CC1 | . | . | . | -2.4% | .
O=c1[nH]c(=O)n(Cc2ccccc2)c2nc(-c3ccc(Oc4ccc(F)cc4)c([N+](=O)[O-])c3)n(CCO)c12 | -86.4* | -0.4 | -28.2 | -12.5% | -5.1
COC(=O)C1=C(C)N(Cc2ccccc2)C(=NCc2cc(OC)c(OC)c(OC)c2)N[C@H]1c1ccc(Br)cc1 | -86.2* | -0.1 | -14.4 | -25.2% | -15.7
CSc1ccc(CCNC(=O)c2ccc(-c3nc(COc4ccc(C)cc4)c(C)o3)cc2)cc1 | . | . | . | -11.4% | .
Clc1cccc(Cl)c1C1Nc2cccc3cccc(c23)N1 | -96.6* | -3.3 | -5.7 | -9.2% | 42.7
O=C(N=C1SC2CS(=O)(=O)CC2N1c1ccc(Br)cc1F)C1CC1 (configuration not stated) | 18.2 | . | -156.3* | -23.7% | 0.5
Cc1nc(S(=O)(=O)N2CCN(c3ccc(Cl)cc3)CC2)cn1C | . | . | . | -27.1% | .
CCCCCCOC(=O)C(C#N)c1nc2ccccc2nc1N1CCN(C)CC1 (configuration not stated) | -70.8* | -5.4 | 9.4 | -25.7% | -23.0
SMILES | KCNH2 3.1 block | Coupling enz | KCNH2 WT inh | USP1 inh | Giardia killer
Cc1c(C(=O)NCc2ccccc2F)oc2ccccc12 | 13.7 | . | 18.9 | -23.1% | 11.6
COC1=C(OC)C(=O)C(Sc2ccc3ccccc3c2)=CC1=O | 3.5 | . | -27.0 | -22.2% | -8.2
CCCOc1cccc(-c2nn(-c3ccccc3)cc2/C=C(\C#N)C(=O)NCCCn2ccnc2)c1 | 0.1 | -3.1 | -186.8* | ? | -6.3
Fc1cccc(Cc2noc(CN3CCCN(C4Cc5ccccc5C4)CC3)n2)c1 | -91.5* | -5.0 | -135.8* | -11.2% | 12.0
COc1ccc(CNC(=O)Cn2ccc3cc(S(=O)(=O)N4CCCCCC4)ccc32)c(OC)c1 | . | . | . | -14.3% | .
COc1cc(C(=O)Nc2ccc3c(c2)C(=O)c2ccccc2C3=O)cc(OC)c1OC | -7.9 | -0.4 | 1.1 | -16.0% | 4.3
Nc1[nH]ncc1-c1ccc(Cl)cc1 | 11.9 | 1.1 | -4.5 | -0.4% | 9.7
CCOc1ccc2c(c1)/C(=N/N1C(=O)c3ccccc3C1=O)C(=O)N2 | 7.0 | 4.5 | 5.0 | -7.1% | -2.2
Brc1ccc(CN2C3=NCCCN3c3ccccc32)cc1 | -75.4* | -2.8 | 15.6 | -11.9% | 13.9
CCOC(=O)Nc1ccc(NCc2ccc(F)cc2)nc1N | 4.5 | . | -6.1 | 22.4µM* | 4.3
O=C1CCCC2=C1C(c1ccc(Cl)cc1)N1C(=O)CCSC1=N2 (configuration not stated) | 10.6 | -0.4 | -10.0 | -1.9% | 4.7
NC(Cc1ccc(O)c(O)c1)C(=O)O (configuration not stated) | . | -30.4* | . | . | .
O=S(=O)(c1ccc2c(c1)CCCC2)N1CCN(c2nc(-c3cccs3)nc3ccccc23)CC1 | . | . | . | . | 5.9
CCCCS(=O)(=O)Nc1ccc2cn[nH]c2c1 | -23.2 | -35.9* | 0.3 | -18.6% | 8.7
N#CC(C#N)=C1C(=O)N(CCN2CCCCC2)c2ccccc21 | -11.5 | -6.3 | -0.1 | -19.0% | 11.5
O=C(N/N=C\c1ccc([N+](=O)[O-])o1)C1COc2ccccc2O1 (configuration not stated) | 4.8 | 2.0 | 10.4 | -14.6% | -82.4*
O=C(CCCN1C(=O)c2ccccc2C1=O)NCCCn1ccnc1 | 7.8 | 1.3 | 13.5 | -22.7% | 19.9
CC(C)c1ccc(CNc2ccc(N3CCOCC3)cc2)cc1 | -175.4* | -4.2 | -131.3* | -14.8% | 5.0
CCOC(=O)c1sc2ncn(CC(=O)Nc3ccc(C)cc3C)c(=O)c2c1C | . | . | . | -21.4% | .
COCCOC(=O)c1[nH]c2c(c1C)C(=O)C(C(=O)OC)C(C)C2 (configuration not stated) | 8.1 | -35.7* | -1.8 | -10.8% | -15.7
COC(=O)C(N)Cc1ccc(O)c(O)c1 (configuration not stated) | -0.1 | -7.2 | 4.6 | -0.3% | 22.9
S=c1[nH]nc(Cc2ccccc2)n1Cc1ccco1 | 17.3 | -0.9 | 5.7 | -10.5% | 8.0
COC(=O)CSc1nc(N)c(C#N)c(-c2ccco2)c1C#N | -2.7 | -3.3 | 6.5 | -22.7% | 11.8
C=CCN(CC=C)C(=S)Nc1ccc2nsnc2c1 | -2.0 | -54.1* | -7.9 | -12.6% | 20.5
Fc1ccc2[nH]c3c(NCc4ccco4)ncnc3c2c1 | . | . | . | . | -10.7
Oc1ccc(N=Cc2ccc(O)c(O)c2)cc1 | -22.2 | -46.5* | 1.1 | 7.94µM* | -0.6
CC1CC(C)CN(Cc2nc(N)nc(Nc3ccccc3)n2)C1 (configuration not stated) | -30.7 | 1.5 | 29.6 | -19.1% | 2.8
CC(C)CC1NC(=O)c2cc3ccccc3cc2-n2c1nc1cc(Cl)ccc1c2=O (configuration not stated) | -35.7 | . | 10.7 | -32.3% | .
CCN(CC(=O)NC(C)(C)C)C(=O)c1cccc(S(=O)(=O)N2CC3(C)CC2CC(C)(C)C3)c1 (configuration not stated) | -3.9 | . | -4.6 | ? | .
